# Measurements from PMC7862700, “An all-to-all approach to the identification of sequence-specific readers for epigenetic DNA modifications on cytosine”.
# Tests used:
# Assay in all cases: DAPPL (digital affinity profiling via proximity ligation, sequencing); 10 mM Tris-HCl pH 7.5, 50 mM NaCl, 1 mM DTT, 4% glycerol, room temperature, 30 min; GST-TFs on glutathione beads, 16-mer random dsDNA library, 0.1% formaldehyde crosslink after washing; high values mean tight binding
# Conditions in all cases: protein: recombinant; tags: N-terminal GST; dsDNA, one strand shown
# [1] = molecular target: T1, FLI1 (Homo sapiens, UniProt Q01543 1-452)
# T1 sequence: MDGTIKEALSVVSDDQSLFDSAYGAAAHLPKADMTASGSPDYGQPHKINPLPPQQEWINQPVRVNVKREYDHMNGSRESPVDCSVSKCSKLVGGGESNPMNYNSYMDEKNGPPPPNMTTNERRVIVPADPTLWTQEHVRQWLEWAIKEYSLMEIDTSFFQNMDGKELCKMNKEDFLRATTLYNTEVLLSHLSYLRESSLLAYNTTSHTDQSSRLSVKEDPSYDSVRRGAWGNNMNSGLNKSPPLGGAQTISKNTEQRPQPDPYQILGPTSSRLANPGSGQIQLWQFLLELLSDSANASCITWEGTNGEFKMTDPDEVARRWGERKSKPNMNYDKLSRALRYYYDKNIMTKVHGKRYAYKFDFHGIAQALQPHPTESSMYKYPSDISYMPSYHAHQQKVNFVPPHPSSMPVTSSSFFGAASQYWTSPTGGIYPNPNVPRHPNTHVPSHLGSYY
# How it was run: (§1)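 Human transcription factors fused to GST were expressed in yeast, captured on glutathione beads, given DNA barcodes and pooled with a GST-only negative control. Pools were incubated with 200 nmole of a 16-mer random double-stranded DNA library in Tris/NaCl/DTT/glycerol buffer at room temperature for 30 min. They were then washed, crosslinked with 0.1% formaldehyde, proximity-ligated (BsaI/T4 ligase, 1 h, 37 °C), PCR-amplified and sequenced on an Illumina NextSeq500. Binding signal is each 6-mer's read frequency for a factor divided by its frequency for the GST control.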
# [2] = molecular target: T2, ELK1 (Homo sapiens, UniProt P19419 1-428)
# T2 sequence: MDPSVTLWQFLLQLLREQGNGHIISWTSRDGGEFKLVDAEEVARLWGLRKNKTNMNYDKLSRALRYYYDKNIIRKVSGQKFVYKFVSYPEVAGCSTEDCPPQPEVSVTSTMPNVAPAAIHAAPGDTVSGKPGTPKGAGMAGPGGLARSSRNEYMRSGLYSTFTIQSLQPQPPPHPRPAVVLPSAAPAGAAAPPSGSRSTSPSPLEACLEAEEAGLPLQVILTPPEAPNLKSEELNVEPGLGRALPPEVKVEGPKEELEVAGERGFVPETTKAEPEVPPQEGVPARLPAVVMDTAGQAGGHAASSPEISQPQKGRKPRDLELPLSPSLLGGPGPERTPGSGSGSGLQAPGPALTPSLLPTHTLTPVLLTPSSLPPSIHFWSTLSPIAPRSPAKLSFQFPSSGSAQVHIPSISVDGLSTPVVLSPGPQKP
# How it was run: as §1
# [3] = molecular target: T3, GABPA (Homo sapiens, UniProt Q06546 1-454)
# T3 sequence: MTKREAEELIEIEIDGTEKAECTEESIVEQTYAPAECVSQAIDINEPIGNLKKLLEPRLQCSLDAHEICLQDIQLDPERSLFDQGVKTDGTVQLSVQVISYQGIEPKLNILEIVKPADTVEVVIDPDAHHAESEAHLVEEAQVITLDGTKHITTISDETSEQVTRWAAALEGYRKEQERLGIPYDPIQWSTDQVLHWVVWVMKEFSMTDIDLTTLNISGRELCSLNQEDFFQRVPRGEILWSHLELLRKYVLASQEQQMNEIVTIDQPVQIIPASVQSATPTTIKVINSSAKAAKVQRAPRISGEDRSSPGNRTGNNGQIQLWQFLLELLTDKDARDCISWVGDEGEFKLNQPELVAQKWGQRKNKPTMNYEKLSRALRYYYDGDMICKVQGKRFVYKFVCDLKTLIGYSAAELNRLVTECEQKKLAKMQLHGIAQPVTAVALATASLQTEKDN
# How it was run: as §1
# [4] = molecular target: T4, ERG (Homo sapiens, UniProt P11308 1-479)
# T4 sequence: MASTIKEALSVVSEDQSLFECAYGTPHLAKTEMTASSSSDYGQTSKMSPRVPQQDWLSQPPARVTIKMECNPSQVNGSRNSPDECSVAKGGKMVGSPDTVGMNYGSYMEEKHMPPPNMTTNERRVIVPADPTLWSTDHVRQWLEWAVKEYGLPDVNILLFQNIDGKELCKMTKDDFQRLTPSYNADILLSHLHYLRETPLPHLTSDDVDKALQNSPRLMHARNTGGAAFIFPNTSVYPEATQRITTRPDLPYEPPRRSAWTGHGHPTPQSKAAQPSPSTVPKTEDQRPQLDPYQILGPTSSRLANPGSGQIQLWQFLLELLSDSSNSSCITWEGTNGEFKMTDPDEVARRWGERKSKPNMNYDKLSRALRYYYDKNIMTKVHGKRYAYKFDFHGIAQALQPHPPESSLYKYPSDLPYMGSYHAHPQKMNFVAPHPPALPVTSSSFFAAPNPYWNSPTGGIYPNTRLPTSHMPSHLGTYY
# How it was run: as §1
# [5] = molecular target: ELF1 (Homo sapiens, UniProt P32519 1-619)
# Chain of ELF1 (P32519 whole entry): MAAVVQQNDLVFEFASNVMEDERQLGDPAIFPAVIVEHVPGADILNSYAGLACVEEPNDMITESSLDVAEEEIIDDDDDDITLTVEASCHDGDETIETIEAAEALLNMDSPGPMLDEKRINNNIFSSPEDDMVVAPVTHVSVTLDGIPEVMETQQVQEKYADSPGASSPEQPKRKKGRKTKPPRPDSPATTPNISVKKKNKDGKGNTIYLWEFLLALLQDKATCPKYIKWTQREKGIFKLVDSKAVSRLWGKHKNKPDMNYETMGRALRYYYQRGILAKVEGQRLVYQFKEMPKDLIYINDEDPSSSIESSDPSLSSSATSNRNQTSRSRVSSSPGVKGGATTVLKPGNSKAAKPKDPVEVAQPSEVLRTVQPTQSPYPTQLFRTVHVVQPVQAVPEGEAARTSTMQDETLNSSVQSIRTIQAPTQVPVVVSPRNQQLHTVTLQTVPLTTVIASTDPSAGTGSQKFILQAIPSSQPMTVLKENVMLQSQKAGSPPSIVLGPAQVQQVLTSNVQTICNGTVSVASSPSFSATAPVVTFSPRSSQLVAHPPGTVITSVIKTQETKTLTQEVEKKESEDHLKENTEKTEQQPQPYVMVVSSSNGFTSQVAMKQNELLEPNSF
# How it was run: as §1
# [6] = molecular target: T5, EHF (Homo sapiens, UniProt Q9NZC4 1-300)
# T5 sequence: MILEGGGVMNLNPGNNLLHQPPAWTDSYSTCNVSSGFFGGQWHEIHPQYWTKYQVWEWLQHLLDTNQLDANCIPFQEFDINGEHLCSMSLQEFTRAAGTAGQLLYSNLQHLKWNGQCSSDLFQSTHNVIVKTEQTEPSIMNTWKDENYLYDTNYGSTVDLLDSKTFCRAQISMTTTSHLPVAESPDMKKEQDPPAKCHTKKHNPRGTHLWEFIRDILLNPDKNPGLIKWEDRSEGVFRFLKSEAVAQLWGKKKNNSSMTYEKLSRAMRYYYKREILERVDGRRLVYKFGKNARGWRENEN
# How it was run: as §1
# [7] = molecular target: SPI1 (Homo sapiens, UniProt P17947 1-270)
# How it was run: as §1
# [8] = molecular target: SPIB (Homo sapiens, UniProt Q01892 1-262)
# Chain of SPIB (Q01892 whole entry): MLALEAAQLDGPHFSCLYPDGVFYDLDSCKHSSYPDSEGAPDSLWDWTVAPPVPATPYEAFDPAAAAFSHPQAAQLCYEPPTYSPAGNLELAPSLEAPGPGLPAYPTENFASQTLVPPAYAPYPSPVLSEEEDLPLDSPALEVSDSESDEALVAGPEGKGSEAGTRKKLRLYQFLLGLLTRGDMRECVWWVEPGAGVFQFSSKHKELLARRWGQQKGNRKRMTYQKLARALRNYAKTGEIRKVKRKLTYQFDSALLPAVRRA
# How it was run: as §1
# [9] = molecular target: T6, ELK3 (Homo sapiens, UniProt P41970 1-407)
# T6 sequence: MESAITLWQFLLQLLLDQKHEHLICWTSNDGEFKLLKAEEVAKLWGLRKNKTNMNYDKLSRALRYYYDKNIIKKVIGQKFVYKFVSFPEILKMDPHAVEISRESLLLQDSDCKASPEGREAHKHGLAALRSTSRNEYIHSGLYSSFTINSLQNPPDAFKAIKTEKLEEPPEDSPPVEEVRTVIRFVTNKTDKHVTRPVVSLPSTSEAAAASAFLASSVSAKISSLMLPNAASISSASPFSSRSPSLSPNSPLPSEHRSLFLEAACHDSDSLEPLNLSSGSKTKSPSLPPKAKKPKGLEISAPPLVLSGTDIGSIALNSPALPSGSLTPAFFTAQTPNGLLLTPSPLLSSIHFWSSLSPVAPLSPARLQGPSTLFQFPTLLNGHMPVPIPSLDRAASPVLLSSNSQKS
# How it was run: as §1
sequence,measurement,setting,value
TATATA,binding signal,[1],"1.23 fold enrichment (6-mer frequency, TF over GST control)"
same,binding signal,[2],"1.37 fold enrichment (6-mer frequency, TF over GST control)"
same,binding signal,[3],"1.26 fold enrichment (6-mer frequency, TF over GST control)"
same,binding signal,[4],"1.3 fold enrichment (6-mer frequency, TF over GST control)"
same,binding signal,[5],"1.32 fold enrichment (6-mer frequency, TF over GST control)"
same,binding signal,[6],"1.32 fold enrichment (6-mer frequency, TF over GST control)"
same,binding signal,[7],"1.21 fold enrichment (6-mer frequency, TF over GST control)"
same,binding signal,[8],"1.49 fold enrichment (6-mer frequency, TF over GST control)"
same,binding signal,[9],"1.17 fold enrichment (6-mer frequency, TF over GST control)"
